# Laboratory results taken from ChEMBL document CHEMBL1961873, “Compounds: GSK PKIS; Assays: Nanosyn kinase panel” (2012).
# What was measured:
# [1] = biological target: Death-associated protein kinase 1 (Homo sapiens) (UniProt P53355); settings: at 1 µM;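 further: each value is a mean inhibition figure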
# [2] = biological target: T1, Serine/threonine-protein kinase DCLK2 (Homo sapiens) (UniProt Q8N568); settings: at 0.1 µM
# T1 sequence (whole entry): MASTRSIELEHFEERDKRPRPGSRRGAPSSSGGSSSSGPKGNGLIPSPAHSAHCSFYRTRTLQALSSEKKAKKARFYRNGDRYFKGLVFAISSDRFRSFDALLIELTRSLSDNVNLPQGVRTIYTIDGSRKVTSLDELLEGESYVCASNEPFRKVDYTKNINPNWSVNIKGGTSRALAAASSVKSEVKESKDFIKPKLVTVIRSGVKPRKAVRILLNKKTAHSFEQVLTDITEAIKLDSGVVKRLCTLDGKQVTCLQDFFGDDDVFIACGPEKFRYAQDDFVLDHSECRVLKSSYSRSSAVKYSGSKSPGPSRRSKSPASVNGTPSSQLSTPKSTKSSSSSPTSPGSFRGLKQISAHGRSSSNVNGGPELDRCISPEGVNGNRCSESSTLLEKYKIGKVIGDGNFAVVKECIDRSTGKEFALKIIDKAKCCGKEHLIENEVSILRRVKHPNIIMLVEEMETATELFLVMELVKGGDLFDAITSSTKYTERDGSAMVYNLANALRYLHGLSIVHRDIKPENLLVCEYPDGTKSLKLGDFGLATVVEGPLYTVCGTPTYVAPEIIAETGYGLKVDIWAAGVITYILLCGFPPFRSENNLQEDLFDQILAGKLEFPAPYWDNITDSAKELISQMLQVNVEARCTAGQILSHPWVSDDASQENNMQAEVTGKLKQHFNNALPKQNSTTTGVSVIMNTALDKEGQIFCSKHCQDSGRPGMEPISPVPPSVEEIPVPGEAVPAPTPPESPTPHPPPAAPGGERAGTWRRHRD
# [3] = biological target: T1, Serine/threonine-protein kinase DCLK2 (Homo sapiens); settings: at 1 µM
# [4] = biological target: MAP kinase-activated protein kinase 2 (Homo sapiens) (UniProt P49137); settings: at 0.1 µM
# Sequence of MAP kinase-activated protein kinase 2 (Homo sapiens) (P49137 whole entry, looked up): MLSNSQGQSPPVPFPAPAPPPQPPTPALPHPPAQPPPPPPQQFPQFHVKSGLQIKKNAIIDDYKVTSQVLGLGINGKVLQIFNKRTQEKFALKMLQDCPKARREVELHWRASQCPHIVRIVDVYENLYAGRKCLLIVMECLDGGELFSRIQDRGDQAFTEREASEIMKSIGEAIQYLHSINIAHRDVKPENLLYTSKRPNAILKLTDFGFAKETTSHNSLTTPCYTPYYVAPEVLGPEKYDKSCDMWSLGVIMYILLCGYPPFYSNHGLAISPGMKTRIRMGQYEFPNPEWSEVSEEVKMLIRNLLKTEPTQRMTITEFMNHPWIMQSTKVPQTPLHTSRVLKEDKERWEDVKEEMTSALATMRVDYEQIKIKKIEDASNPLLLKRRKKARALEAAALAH
# [5] = biological target: MAP kinase-activated protein kinase 2 (Homo sapiens) (UniProt P49137); settings: at 1 µM
# [6] = biological target: MAP kinase-activated protein kinase 3 (Homo sapiens) (UniProt Q16644); settings: at 0.1 µM
# Sequence of MAP kinase-activated protein kinase 3 (Homo sapiens) (Q16644 whole entry, looked up): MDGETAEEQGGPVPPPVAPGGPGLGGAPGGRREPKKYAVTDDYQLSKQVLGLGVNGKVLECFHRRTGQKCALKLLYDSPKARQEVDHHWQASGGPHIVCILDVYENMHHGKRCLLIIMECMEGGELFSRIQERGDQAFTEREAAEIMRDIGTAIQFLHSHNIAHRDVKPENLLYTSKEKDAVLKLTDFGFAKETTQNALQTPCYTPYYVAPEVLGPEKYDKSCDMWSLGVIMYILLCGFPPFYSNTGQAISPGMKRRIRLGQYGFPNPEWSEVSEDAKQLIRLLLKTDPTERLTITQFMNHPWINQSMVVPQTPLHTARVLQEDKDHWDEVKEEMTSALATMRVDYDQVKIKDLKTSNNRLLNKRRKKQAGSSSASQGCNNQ
# [7] = biological target: MAP kinase-activated protein kinase 3 (Homo sapiens) (UniProt Q16644); settings: at 1 µM
# [8] = biological target: Serine/threonine-protein kinase MARK1 (Homo sapiens) (UniProt Q9P0L2); settings: at 0.1 µM
# Sequence of Serine/threonine-protein kinase MARK1 (Homo sapiens) (Q9P0L2 whole entry, looked up): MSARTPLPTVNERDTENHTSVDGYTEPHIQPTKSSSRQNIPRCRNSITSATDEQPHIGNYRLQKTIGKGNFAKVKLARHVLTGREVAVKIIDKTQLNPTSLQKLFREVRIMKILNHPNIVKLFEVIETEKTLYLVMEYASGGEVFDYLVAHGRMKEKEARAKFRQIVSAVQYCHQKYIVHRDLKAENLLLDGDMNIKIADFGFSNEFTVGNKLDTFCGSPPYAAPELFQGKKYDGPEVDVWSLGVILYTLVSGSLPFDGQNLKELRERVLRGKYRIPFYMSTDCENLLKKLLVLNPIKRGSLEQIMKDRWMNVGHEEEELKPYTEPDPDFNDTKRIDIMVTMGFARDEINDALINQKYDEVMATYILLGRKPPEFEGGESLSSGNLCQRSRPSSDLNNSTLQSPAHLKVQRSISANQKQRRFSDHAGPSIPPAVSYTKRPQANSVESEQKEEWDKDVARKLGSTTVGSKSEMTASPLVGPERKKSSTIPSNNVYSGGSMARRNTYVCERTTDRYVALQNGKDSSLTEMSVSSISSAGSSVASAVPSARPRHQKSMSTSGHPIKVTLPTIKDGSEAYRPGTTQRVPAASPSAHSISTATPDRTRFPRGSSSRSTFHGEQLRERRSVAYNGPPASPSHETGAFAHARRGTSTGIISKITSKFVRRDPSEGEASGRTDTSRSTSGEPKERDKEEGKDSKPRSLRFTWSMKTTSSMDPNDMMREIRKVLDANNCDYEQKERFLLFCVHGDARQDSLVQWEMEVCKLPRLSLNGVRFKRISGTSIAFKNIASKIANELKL
# [9] = biological target: Serine/threonine-protein kinase MARK1 (Homo sapiens) (UniProt Q9P0L2); settings: at 1 µM
# [10] = biological target: MAP/microtubule affinity-regulating kinase 3 (Homo sapiens) (UniProt P27448); settings: at 0.1 µM
# Sequence of MAP/microtubule affinity-regulating kinase 3 (Homo sapiens) (P27448 whole entry, looked up): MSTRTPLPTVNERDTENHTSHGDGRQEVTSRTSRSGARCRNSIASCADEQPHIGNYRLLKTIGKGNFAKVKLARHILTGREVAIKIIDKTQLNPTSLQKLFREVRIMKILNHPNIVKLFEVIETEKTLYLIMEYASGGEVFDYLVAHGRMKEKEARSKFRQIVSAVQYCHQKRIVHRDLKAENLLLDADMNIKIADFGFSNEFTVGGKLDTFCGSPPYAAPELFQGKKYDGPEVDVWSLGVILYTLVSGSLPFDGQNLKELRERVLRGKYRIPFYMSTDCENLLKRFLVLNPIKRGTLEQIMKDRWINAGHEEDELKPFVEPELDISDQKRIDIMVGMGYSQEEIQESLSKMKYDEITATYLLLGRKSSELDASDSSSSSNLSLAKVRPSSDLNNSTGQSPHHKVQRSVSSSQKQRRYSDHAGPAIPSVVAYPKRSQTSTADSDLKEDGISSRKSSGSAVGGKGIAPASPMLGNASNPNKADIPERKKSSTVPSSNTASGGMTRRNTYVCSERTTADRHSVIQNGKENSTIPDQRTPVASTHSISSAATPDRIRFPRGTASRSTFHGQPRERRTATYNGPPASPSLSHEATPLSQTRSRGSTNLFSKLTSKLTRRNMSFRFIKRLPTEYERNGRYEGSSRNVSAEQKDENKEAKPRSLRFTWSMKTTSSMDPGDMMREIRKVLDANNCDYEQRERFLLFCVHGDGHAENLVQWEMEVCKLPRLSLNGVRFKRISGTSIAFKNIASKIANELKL
# [11] = biological target: MAP/microtubule affinity-regulating kinase 3 (Homo sapiens) (UniProt P27448); settings: at 1 µM
# [12] = biological target: T2, MAP/microtubule affinity-regulating kinase 4 (Homo sapiens) (UniProt Q96L34); settings: at 0.1 µM
# T2 sequence (whole entry): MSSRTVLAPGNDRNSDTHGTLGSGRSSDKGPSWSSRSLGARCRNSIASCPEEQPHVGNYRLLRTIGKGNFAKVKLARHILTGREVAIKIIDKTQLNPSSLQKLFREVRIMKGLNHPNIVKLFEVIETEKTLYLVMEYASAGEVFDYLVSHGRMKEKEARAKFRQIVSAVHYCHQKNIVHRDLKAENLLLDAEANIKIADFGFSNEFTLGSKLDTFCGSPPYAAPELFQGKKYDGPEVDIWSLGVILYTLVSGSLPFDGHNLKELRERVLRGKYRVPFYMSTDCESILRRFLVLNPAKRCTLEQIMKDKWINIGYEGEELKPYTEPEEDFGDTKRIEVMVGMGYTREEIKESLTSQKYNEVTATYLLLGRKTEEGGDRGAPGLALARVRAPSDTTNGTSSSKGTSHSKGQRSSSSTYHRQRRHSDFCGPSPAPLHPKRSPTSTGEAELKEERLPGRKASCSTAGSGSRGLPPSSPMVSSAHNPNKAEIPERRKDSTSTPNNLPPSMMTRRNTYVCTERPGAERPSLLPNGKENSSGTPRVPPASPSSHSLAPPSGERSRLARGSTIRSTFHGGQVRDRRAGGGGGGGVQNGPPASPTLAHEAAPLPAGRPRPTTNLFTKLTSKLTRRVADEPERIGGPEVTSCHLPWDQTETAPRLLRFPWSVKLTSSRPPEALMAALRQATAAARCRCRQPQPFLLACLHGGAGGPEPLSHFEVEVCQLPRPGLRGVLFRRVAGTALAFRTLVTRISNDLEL
# [13] = biological target: T2, MAP/microtubule affinity-regulating kinase 4 (Homo sapiens); settings: at 1 µM
# [14] = biological target: Maternal embryonic leucine zipper kinase (Homo sapiens) (UniProt Q14680); settings: at 0.1 µM
# [15] = biological target: Maternal embryonic leucine zipper kinase (Homo sapiens) (UniProt Q14680); settings: at 1 µM
# [16] = biological target: MAP kinase-interacting serine/threonine-protein kinase 1 (Homo sapiens) (UniProt Q9BUB5); settings: at 0.1 µM
# Sequence of MAP kinase-interacting serine/threonine-protein kinase 1 (Homo sapiens) (Q9BUB5 whole entry, looked up): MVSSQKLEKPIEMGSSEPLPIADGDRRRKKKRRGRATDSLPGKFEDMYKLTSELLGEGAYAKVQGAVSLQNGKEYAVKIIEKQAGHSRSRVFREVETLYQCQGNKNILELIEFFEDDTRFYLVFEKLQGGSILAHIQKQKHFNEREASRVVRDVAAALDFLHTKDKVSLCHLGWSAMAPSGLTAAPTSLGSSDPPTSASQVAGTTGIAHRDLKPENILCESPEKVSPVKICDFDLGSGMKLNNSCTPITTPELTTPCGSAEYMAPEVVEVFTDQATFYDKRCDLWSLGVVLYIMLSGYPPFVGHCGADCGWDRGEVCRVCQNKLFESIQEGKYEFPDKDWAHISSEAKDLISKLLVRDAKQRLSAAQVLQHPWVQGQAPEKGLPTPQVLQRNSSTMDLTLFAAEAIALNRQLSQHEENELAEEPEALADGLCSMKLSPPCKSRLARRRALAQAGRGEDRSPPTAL
# [17] = biological target: MAP kinase-interacting serine/threonine-protein kinase 1 (Homo sapiens) (UniProt Q9BUB5); settings: at 1 µM
# [18] = biological target: MAP kinase-interacting serine/threonine-protein kinase 2 (Homo sapiens) (UniProt Q9HBH9); settings: at 0.1 µM
# [19] = biological target: MAP kinase-interacting serine/threonine-protein kinase 2 (Homo sapiens) (UniProt Q9HBH9); settings: at 1 µM
# [20] = biological target: Serine/threonine-protein kinase MARK2 (Homo sapiens) (UniProt Q7KZI7); settings: at 0.1 µM;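 further: mean percent inhibition of PAR-1Balpha kinase activity, reported from the GSK PKIS screen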
# Sequence of Serine/threonine-protein kinase MARK2 (Homo sapiens) (Q7KZI7 whole entry): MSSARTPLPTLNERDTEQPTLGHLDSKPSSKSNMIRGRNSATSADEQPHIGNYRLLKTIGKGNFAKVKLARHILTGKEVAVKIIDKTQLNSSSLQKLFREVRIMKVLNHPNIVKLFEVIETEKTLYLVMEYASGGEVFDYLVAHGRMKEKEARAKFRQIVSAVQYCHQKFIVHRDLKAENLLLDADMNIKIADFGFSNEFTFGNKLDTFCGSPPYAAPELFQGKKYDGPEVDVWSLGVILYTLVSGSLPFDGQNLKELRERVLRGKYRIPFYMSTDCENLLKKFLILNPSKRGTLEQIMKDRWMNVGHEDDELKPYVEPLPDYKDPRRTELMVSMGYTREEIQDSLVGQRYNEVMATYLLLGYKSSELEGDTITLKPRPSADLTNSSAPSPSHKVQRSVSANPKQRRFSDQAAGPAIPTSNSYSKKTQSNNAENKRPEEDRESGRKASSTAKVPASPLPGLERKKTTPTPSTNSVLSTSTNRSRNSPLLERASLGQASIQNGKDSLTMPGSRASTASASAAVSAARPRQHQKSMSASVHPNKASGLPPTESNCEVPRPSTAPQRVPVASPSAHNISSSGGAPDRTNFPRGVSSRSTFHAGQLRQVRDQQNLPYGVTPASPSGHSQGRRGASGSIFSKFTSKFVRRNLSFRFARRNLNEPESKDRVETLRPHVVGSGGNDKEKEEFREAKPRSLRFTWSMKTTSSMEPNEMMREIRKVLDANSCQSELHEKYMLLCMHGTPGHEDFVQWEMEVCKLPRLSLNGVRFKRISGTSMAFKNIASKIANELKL
# Sequence of Death-associated protein kinase 1 (Homo sapiens) (P53355 whole entry, looked up): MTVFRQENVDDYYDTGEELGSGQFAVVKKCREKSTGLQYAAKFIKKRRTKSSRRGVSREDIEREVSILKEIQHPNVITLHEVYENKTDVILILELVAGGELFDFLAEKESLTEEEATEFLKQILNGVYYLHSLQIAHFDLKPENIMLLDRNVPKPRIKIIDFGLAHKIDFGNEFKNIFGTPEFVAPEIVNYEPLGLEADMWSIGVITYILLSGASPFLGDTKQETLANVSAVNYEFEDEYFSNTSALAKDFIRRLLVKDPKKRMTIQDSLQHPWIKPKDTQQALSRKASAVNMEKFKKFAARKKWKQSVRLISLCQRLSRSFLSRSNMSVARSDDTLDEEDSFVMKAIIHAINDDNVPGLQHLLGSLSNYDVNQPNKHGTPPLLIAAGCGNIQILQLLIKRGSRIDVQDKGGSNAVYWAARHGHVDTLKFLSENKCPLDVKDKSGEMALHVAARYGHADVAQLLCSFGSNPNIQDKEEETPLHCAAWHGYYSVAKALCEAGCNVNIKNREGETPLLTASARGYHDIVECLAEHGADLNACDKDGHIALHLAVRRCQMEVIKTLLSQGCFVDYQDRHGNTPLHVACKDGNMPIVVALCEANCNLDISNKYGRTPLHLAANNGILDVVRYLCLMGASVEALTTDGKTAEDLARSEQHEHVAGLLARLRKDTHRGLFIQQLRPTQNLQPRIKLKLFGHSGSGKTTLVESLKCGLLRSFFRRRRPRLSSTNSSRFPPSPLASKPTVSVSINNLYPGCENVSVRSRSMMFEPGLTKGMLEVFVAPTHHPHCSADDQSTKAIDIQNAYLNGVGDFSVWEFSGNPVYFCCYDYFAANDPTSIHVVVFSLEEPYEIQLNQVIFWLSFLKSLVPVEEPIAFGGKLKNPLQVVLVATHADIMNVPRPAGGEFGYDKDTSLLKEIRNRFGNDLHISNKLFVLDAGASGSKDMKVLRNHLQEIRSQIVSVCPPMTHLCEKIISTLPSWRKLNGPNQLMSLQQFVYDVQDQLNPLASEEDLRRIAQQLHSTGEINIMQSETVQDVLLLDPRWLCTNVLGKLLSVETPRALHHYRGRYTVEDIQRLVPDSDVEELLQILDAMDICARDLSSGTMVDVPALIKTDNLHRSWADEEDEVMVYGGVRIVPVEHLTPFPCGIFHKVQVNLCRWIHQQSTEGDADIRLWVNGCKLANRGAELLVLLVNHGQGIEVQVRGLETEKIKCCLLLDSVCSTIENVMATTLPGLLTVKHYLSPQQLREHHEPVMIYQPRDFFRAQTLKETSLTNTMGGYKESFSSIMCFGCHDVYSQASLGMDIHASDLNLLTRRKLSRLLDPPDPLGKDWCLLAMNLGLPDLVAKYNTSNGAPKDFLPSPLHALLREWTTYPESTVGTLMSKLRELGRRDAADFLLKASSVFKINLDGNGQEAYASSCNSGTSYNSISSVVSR
Compound,inhibition [1] [%],inhibition [2] [%],inhibition [3] [%],inhibition [4] [%],inhibition [5] [%],inhibition [6] [%],inhibition [7] [%],inhibition [8] [%],inhibition [9] [%],inhibition [10] [%],inhibition [11] [%],inhibition [12] [%],inhibition [13] [%],inhibition [14] [%],inhibition [15] [%],inhibition [16] [%],inhibition [17] [%],inhibition [18] [%],inhibition [19] [%],inhibition [20] [%]
OCCCNc1nccc(-c2c(-c3ccc(F)cc3)nn3cc(C(F)(F)F)ccc23)n1,1.04,0.89,2.29,0.94,0.71,30.2,36.3,0.69,3.09,0.94,3.84,0.24,2.09,0.52,2.27,2.61,6.2,2.75,3.6,-1.06
COc1ccc2ncn(-c3cc(O[C@H](C)c4ccccc4C(F)(F)F)c(C(N)=O)s3)c2c1,-2.31,-0.78,-1.64,-0.39,-0.49,-0.9,-0.93,0.76,5.8,-0.92,1.97,-0.65,5.41,-0.14,2.51,-0.15,3.25,0.74,4.03,0.4
CC1=C(C(=O)Nc2ccc3[nH]ncc3c2)C(c2ccc(F)cc2)N=C(c2ccc(C(F)(F)F)nc2)N1 (stereo not given),0.67,-2.05,4.18,1.36,0.33,1.46,3.59,1.66,4.38,1.04,1.71,0.35,2.44,2.15,5.11,2.55,4.82,0.9,3.32,-1.01
COc1ccccc1-c1cc(/C=C2\C(=O)Nc3ncc(Br)cc32)cc(Br)c1O,4.6,0.85,1.21,1.81,1.69,5.31,6.33,3.43,7.22,3.34,1.27,2.01,5.18,4.33,8.21,4.21,11.7,7.61,40.1,-0.96
N#Cc1ccc2c(-c3ccnc(NC4CC4)n3)c(-c3ccc(F)cc3)nn2c1,0.06,-0.01,1.17,0.5,-0.23,32.7,35.1,0.42,1.08,2.94,0.43,0.81,0.11,-0.07,-2.83,1.98,0.7,-0.74,1.03,-0.15
CNC(=O)c1cncc(/C=C/c2ccccc2C)c1,7.67,0.83,0.28,1.99,2.51,3.43,3.22,2.55,7.06,3.94,6.03,1.26,3.49,1.3,4.29,4.95,29.4,2.12,14.9,1.19
CS(=O)(=O)Nc1ccc(-c2cc(-c3ccccc3)cc(C(N)=O)c2N)cc1,1.38,-0.48,1.02,1.59,1.42,0.37,2.22,0.39,1.47,-0.54,0.12,0.69,0.98,3.07,7.77,1.45,4.03,-0.47,3.27,-0.25
CS(=O)(=O)CCNCc1ccoc1-c1ccc2ncnc(Nc3ccc(OCc4ccccc4)cc3)c2c1,-0.75,-1.49,-0.03,-0.61,-0.91,0.57,0.18,-0.89,1.23,-2.66,-1.52,-0.56,-0.4,-0.71,-0.61,2,4.19,0.34,5.82,-1.43
N#Cc1cccc(Nc2ncc(-c3ccccc3)o2)c1,2.82,-0.77,0.28,0.9,1.11,-0.02,2.79,1.98,5.43,-0.93,7.34,-0.09,1.81,-0.12,2.2,2.67,10.1,2.19,8.7,-0.17
FC(F)(F)CNc1nccc(-c2cnn3ncccc23)n1,2.17,-0.54,3.19,1,-0.08,3.47,3.54,1.58,4.46,0.46,-0.26,1.01,0.89,5.66,27.5,4.07,20.6,2.55,26.4,0.47
